An excerpt weighted towards active compounds, which were near 0.93% of everything screened.
MEP2 TOR yeast: yeast TOR pathway MEP2-GFP modulation; 330,000 tested, 0.51% active; S. cerevisiae MEP2-GFP strain, flow cytometry GFP, 3 h; 100% = DMSO control level; GFP response vs DMSO, % at 10 µM;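 active = GFP response versus DMSO above a set limit, roughly screen mean plus 3 SD, cut at about 180% in these data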;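 also: median GFP fluorescence of the barcode-gated MEP2-GFP cells per well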
AGP1-GFP MLPCN: alters AGP1-GFP fluorescence in TOR pathway yeast screen; S. cerevisiae AGP1-GFP multiplex flow cytometry, 3 h; GFP as percent of DMSO wells; GFP response vs DMSO, % at 10 µM; 320,000 tested, 0.02% active; AID 2066;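 active = GFP response relative to DMSO above a set limit, near screen average plus 3 SD, cut at about 150% in these data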;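 also: median GFP channel fluorescence of the gated AGP1 strain per well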
LAP4 TOR yeast: yeast TOR pathway LAP4-GFP modulation; AID 2023; S. cerevisiae LAP4-GFP multiplex, flow cytometry GFP, 3 h; median GFP as percent of DMSO wells; 320,000 tested, 0.34% active; GFP response vs DMSO, % at 10 µM;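 active = GFP response vs DMSO above a set limit, about the screen mean plus 3 SD, cut at about 150% in these data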
CIT2-GFP yeast: yeast TOR pathway CIT2-GFP modulation; S. cerevisiae CIT2-GFP strain, flow cytometry, 3 h; 100 means same as DMSO wells; GFP response vs DMSO, % at 10 µM; 320,000 tested, 0.065% active; AID 2029;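 active = GFP response relative to DMSO above a set limit, near the screen mean plus 3 SD, cut at about 150% in these data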;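 also: ratio of well median GFP fluorescence to mean of DMSO wells on the plate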
RPL19A-GFP yeast: alters RPL19A-GFP fluorescence in TOR pathway yeast screen | AID 2025 | S. cerevisiae RPL19A-GFP strain, flow cytometry, 3 h; hits give low values | percent response vs DMSO, % at 10 µM | 330,000 tested, 0.3% active;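 active = percent response vs DMSO below 50%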;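 also: median channel GFP fluorescence of the barcoded RPL19A-GFP strain; ratio of sample median GFP to plate DMSO average so 100% = DMSO; lower means less RPL19A-GFP as with rapamycin TOR inhibition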
LAP4-GFP pick2: reconfirmed LAP4-GFP TOR pathway modulator in yeast; 590 tested, 20% active; shares compounds with LAP4 TOR yeast; S. cerevisiae LAP4-GFP strain, flow cytometry GFP, 3 h; GFP response vs DMSO, % at 10 µM; AID 2621;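 active = GFP signal as percent of the solvent control above about 150%, meaning raised reporter expression, limit read from the data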;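 also: ratio of well median GFP fluorescence to plate DMSO mean so 100% = DMSO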
MEP2-GFP pick2: reconfirmed MEP2-GFP TOR pathway modulator in yeast; 590 tested, 10% active; S. cerevisiae MEP2-GFP strain, flow cytometry GFP, 3 h; GFP response vs DMSO, % at 10 µM; shares compounds with LAP4 TOR yeast;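 active = GFP signal above 150% of the solvent control wells, that is a rise of more than half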;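 also: median channel GFP fluorescence of all gated yeast cells per well; ratio of median GFP to plate DMSO average so 100% = DMSO level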
RPL19A-GFP pick2: reconfirmed modulator of RPL19A-GFP TOR reporter in yeast. shares compounds with LAP4 TOR yeast. S. cerevisiae RPL19A-GFP strain, flow cytometry GFP, 3 h; hits give low values; 100% means same as DMSO wells. GFP response vs DMSO, % at 10 µM. 590 tested, 3% active;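 active = under 65% GFP response relative to DMSO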;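 also: median GFP channel fluorescence per well over the all cells gate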
CIT2 GFP CP2: second confirmation of modulators of TOR reporter CIT2-GFP in yeast | shares compounds with LAP4 TOR yeast | S. cerevisiae CIT2-GFP strain, flow cytometry GFP, 3 h; DMSO control wells read 100% | GFP response vs DMSO, % at 10 µM | 590 tested, 8% active;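 active = GFP response vs DMSO above about 150%, limit read from the data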;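 also: median green fluorescence per well over all gated yeast cells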
AGP1-GFP pick2: yeast AGP1-GFP TOR reporter modulation, second cherry pick | S. cerevisiae AGP1-GFP strain, flow cytometry GFP, 3 h | 590 tested, under 10 active | AID 2643 | percent response vs DMSO, % at 10 µM | shares compounds with LAP4 TOR yeast;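 active = over 150 percent of DMSO response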;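 also: median GFP channel fluorescence over all cells without mother daughter split; sample median GFP divided by mean DMSO control so 100% equals DMSO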
Yeast autofluor: counter-screen for compound autofluorescence in yeast s288c cells. shares compounds with LAP4 TOR yeast. S. cerevisiae s288c, 520 nm autofluorescence, flow cytometry, 3 h; hits give high values; zero means same as solvent-only cells. fluorescence change (kMESF span) at 33 µM. 610 tested, under 10 active. AID 2757;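 active = fluorescence span over the dose series, or activity score, above about 33, limit read from the data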
Yeast autofl DR: TOR screen hit shows autofluorescence in yeast s288c; shares compounds with LAP4 TOR yeast; S. cerevisiae s288c parental, compound autofluorescence, flow cytometry, 3 h; fluorescence change (span) at 33 µM; 110 tested, under 10 active;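 active = fluorescence change span, or the activity score built from it, above 25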
TORC1 bypass: stops wildtype yeast growth while TORC1 bypass cells still grow; shares compounds with LAP4 TOR yeast; S. cerevisiae BY4741 spot growth rating, 48-72 h; hits give low values; growth rating (0-3) at 30 µM; 120 tested, under 10 active;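 active = growth rating at most 1 for wild type yeast while the TORC1 bypass strain still grows fully, rated 3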
* = called active by the depositor; x = no result shown; [ ] = another dose, or the depositor's remark.

SMILES	MEP2 TOR yeast	AGP1-GFP MLPCN	LAP4 TOR yeast	CIT2-GFP yeast	RPL19A-GFP yeast	Yeast autofluor	others
NC(=O)C1CCN(C(=O)CCc2nc3sc4c(c3c(=O)[nH]2)CCCC4)CC1	93	94	96	90	89	x
COc1ccc(CCN2C(=O)c3cccnc3C2=O)cc1OC	95	99	93	101	96	x
Cc1ccc(CCNC(=O)C2CCN(S(=O)(=O)c3ccc4nc5c(c(C(=O)O)c4c3)CCCC5)CC2)cc1	101	100	85	97	100	x
CCOC(=O)C(C(=O)OCC)C(C(=O)OCC)N1CCOCC1 (stereo not drawn)	88	68	180*	75	65	1.3
O=C1C=CC(=O)N1c1cccc(-c2ccccc2)c1	98	77	206*	61	65	1.8
COc1ccc(S(=O)(=O)NCCc2cn3nc(C)c(C)nc3n2)cc1F	120	23	85	98	62	x	LAP4-GFP pick2=98;MEP2-GFP pick2=100;RPL19A-GFP pick2=99;CIT2 GFP CP2=100;AGP1-GFP pick2=98
CCCCC[C@H]1CN(CCCC)C(=O)[C@@H]1CC(=O)NCc1ccc(OC)cc1	89	74	106	66	91	x
Cc1ccc(C2=NCCn3nc4cc(C(F)(F)F)ccc4c32)cc1	106	99	104	93	96	x
Cc1ccc2c(c1)/C(=N/OS(=O)(=O)c1ccccc1)CCS2	105	102	103	99	94	x
CC1CCC(C(C)C)C(OP(=O)(c2ccc(N(C)C)cc2)C(O)c2cccnc2)C1 (stereo not drawn)	232*[may fluoresce green]	113	150	234*[may fluoresce green]	119	x	LAP4-GFP pick2=95;MEP2-GFP pick2=108;RPL19A-GFP pick2=102;CIT2 GFP CP2=106;AGP1-GFP pick2=103
Cn1c(CNC(=O)CCNC(=O)c2ccccc2)cc(=O)n(C)c1=O	107	102	97	107	98	x
Cc1cc(C)c(S(=O)(=O)ON2C(=O)c3ccccc3C2=O)cc1C	109	75	171*	76	70	2.2
CCn1c(=O)c(C(C)=O)c(O)c2ccccc21	92	79	174*	58	92	-1.7
O=C(COC(=O)c1ccc[n+]([O-])c1)Nc1ccc(Cl)cc1[N+](=O)[O-]	104	108	109	94	100	x
COc1cc(NC(=O)c2ccccc2[N+](=O)[O-])ccc1NC(=O)c1cc2ccccc2o1	118	106	108	107	106	0.1
C=CCOc1ccc(C(=O)/C=C2/C(=O)Nc3ccccc32)cc1	106	105	105	97	105	-0.2
C=CCn1c(C)c(C(C)=O)c(N2CCOCC2)nc1=S	162	28	93	106	65	x	LAP4-GFP pick2=99;MEP2-GFP pick2=98;RPL19A-GFP pick2=99;CIT2 GFP CP2=110;AGP1-GFP pick2=95
N/C(Cc1ccc(Cl)cc1Cl)=N\OC(=O)c1ccccc1	121	41	170*	119	87	7.7
COc1cc(/C=C2/C(=O)c3cccc([N+](=O)[O-])c3C2=O)c(Br)cc1O	82	86	109	93	96	0.1	LAP4-GFP pick2=136;MEP2-GFP pick2=116;RPL19A-GFP pick2=109;CIT2 GFP CP2=116;AGP1-GFP pick2=104
COC(=O)c1cc(N2C(=O)C3C(C2=O)C2(C)C=CC3(C)O2)ccc1Cl (stereo not drawn)	93	70	162*	51	95	0.2
O=C(O)C1Sc2[nH]c(=O)sc2C2c3cc(Br)ccc3OC(=O)C12 (stereo not drawn)	112	90	151*	101	99	3.3
Cc1cnccc1CNC(=O)CC1C(=O)NCCN1CC(C)(C)C (stereo not drawn)	105	94	98	98	97	x
Cc1ccc(C(=O)NCC(=O)Nc2ccc(S(=O)(=O)Nc3cc(C)nc(C)n3)cc2)cc1	104	101	153*	96	85	x	LAP4-GFP pick2=100;MEP2-GFP pick2=98;RPL19A-GFP pick2=101;CIT2 GFP CP2=103;AGP1-GFP pick2=98
CC(=O)COc1cc(C)cc2oc(=O)cc(-c3ccccc3)c12	104	103	101	104	102	x
COc1cc(N=c2ssnc2Cl)c(OC)cc1Cl	93	73	162*	91	90	0.4	LAP4-GFP pick2=159*;MEP2-GFP pick2=117;RPL19A-GFP pick2=91;CIT2 GFP CP2=111;AGP1-GFP pick2=90
SMILES	MEP2 TOR yeast	AGP1-GFP MLPCN	LAP4 TOR yeast	CIT2-GFP yeast	RPL19A-GFP yeast	Yeast autofluor	others
COc1cccc(N2CCN(c3ccc4nnc(CCC(=O)Nc5ccc(C)cn5)n4n3)CC2)c1	136	22	98	108	60	x	LAP4-GFP pick2=96;MEP2-GFP pick2=98;RPL19A-GFP pick2=98;CIT2 GFP CP2=103;AGP1-GFP pick2=100
N/C(=N\OC(=O)c1ccc(Cl)cc1Cl)c1ccccc1	118	71	257*	121	93	1.7
COc1ccc(N(C(=O)c2cnccn2)C(C(=O)NCc2ccccc2)c2ccc(O)cc2)cc1 (stereo not drawn)	98	95	91	97	96	x
COc1ccc(-c2n[nH]c(C)c2-c2ccc(Cl)cc2)c(O)c1	78	49	118	74	55	x	LAP4-GFP pick2=112;MEP2-GFP pick2=103;RPL19A-GFP pick2=92;CIT2 GFP CP2=88;AGP1-GFP pick2=88
O=C1C=CC(=O)N1c1ccc(OC(F)F)cc1	87	77	152*	72	87	1.7	LAP4-GFP pick2=206*;MEP2-GFP pick2=131;RPL19A-GFP pick2=87;CIT2 GFP CP2=118;AGP1-GFP pick2=88
CCOC(=O)c1c(C)[nH]c(C)c1S(=O)(=O)N(C)CC(=O)NCc1cccc(Br)c1	877*	27	114	88	60	x	LAP4-GFP pick2=98;MEP2-GFP pick2=102;RPL19A-GFP pick2=101;CIT2 GFP CP2=103;AGP1-GFP pick2=101
O=C(Nc1cccc(S(=O)(=O)N2CCCC2)c1)c1ccc(Cl)nc1	93	98	84	109	100	x
CC(C)[C@]1(c2ccccc2)ON(c2ccccc2C(F)(F)F)C1=O	94	93	94	94	94	-0.2	LAP4-GFP pick2=109;MEP2-GFP pick2=103;RPL19A-GFP pick2=104;CIT2 GFP CP2=114;AGP1-GFP pick2=108

Assay outcomes (PubChem)
